# Results: PubChem BioAssay (NCATS)
# Values joined by “and” are separate entries in the source; they are usually repeats but may differ in a detail not shown here. Equal values may be shown once. Inconclusive results are not listed. A call without a number means that no potency is given here. Values without a mark were called inactive. Active and inactive are the calls of the source. The call rests on the fitted dose curve; in most records, active means well fitted curve in the direction sought with a large enough effect; inconclusive means small, poorly fitted or top-dose-only effect, or another doubt; inactive means no such curve, though single readings can be large; an effect the other way counts as inactive or inconclusive.
# How the values were obtained:
# [1] = Viability qHTS for spleen associated tyrosine kinase inhibitor (SYKi) naive MV4-11 cells (AID 1963823); conditions: MV4-11 AML viability, CellTiter-Glo luminescence, 72 h; series mostly up to 45 µM; further: nearly all actives have a fitted effect of over 40% in size
# Outline: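 CellTiter-Glo luminescence, 10 min room-temperature incubation, gave viability. Cells: naive MV4-11 (500/well), treated 72 hr at 37 C, 5% CO2.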
# [2] = Viability qHTS for spleen associated tyrosine kinase inhibitor (SYKi) drug resistant MV4-11 cells (AID 1963824); conditions: SYKi-resistant MV4-11 viability, CellTiter-Glo, 72 h; series mostly up to 45 µM; further: nearly all actives have a fitted effect of over 35% in size
# Outline: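 SYK inhibitor-resistant MV4-11 AML cells, 500 per well, added to predispensed compounds and incubated 72 hr at 37 C, 5% CO2. Viability measured by CellTiter-Glo luminescence after 10 min at room temperature.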
# [3] = Cellular viability qHTS for adrenocortical cancer (ACC) cell line SW-13 (AID 1963989); conditions: SW-13 ACC cells viability, CellTiter-Glo, 48 h; activity (max response): stronger effect = lower value; further: nearly all actives have a fitted effect of over 65% in size;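 on activity (max response): cells grown in serum-free medium with ITS supplement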
# Outline: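 48 h treatment, SW-13 in ITS/DMEM serum-free; doses up to 46 uM; readout CellTiter-Glo luminescence; curve fit four-parameter logistic.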
# [4] = Cellular viability qHTS for adrenocortical cancer (ACC) cell line NCI-H295R (AID 1963990); conditions: CellTiter-Glo ATP luminescence, 48 h; series mostly up to 46.1 µM; further: nearly all actives have a fitted effect of over 60% in size
# Outline: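 Compound titrations (up to 46 uM final) are applied to NCI-H295R cultures for 48 h at 37C. Viable cell number is estimated by CellTiter-Glo signal, normalised to DMSO and doxorubicin controls.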
# Potency means the concentration at half of the fitted maximal effect.
SMILES,Potency [1],Potency [2],activity (max response) [3] [%],Potency [4],Potency [3]
CO[C@H]1/C=C/O[C@@]2(C)Oc3c(C)c(O)c4c(O)c(c5c(c4c3C2=O)=NC2(CCN(CC(C)C)CC2)N=5)NC(=O)/C(C)=C/C=C/[C@H](C)[C@H](O)[C@@H](C)[C@@H](O)[C@@H](C)[C@H](OC(C)=O)[C@@H]1C,18.6 µM (active),18.6 µM (active),-11.1,inactive,
O=C(O)C(S)C(S)C(=O)O (centres undefined),inactive,inactive,13.2,inactive,
CN(C(=O)C(Cl)Cl)c1ccc(OC(=O)c2ccco2)cc1,inactive,inactive,-5.24,inactive,
CC(C)(O)[C@H]1CC[C@@](C)([C@H]2[C@@H](O)C[C@@]3(C)[C@@H]4C[C@H](O[C@@H]5O[C@H](CO)[C@@H](O)[C@H](O)[C@H]5O)[C@H]5C(C)(C)[C@@H](O[C@@H]6OC[C@@H](O)[C@H](O)[C@H]6O)CC[C@@]56C[C@@]46CC[C@]23C)O1,inactive,inactive,1.01,inactive,
C=CCNC1=C2CC(C)CC(OC)C(O)C(C)/C=C(\C)C(OC(N)=O)C(OC)/C=C/C=C(\C)C(=O)NC(=CC1=O)C2=O (centres undefined),0.0934 µM (active),0.332 µM (active),,10000 nM (active),3160 nM (active)
Cc1ccccc1N=Nc1ccc(N=Nc2c(O)ccc3ccccc23)c(C)c1,inactive,inactive,15.2,inactive,
C[C@@H]1O[C@@H](OC[C@H]2O[C@@H](Oc3c(-c4ccc(O)c(O)c4)oc4cc(O)cc(O)c4c3=O)[C@H](O)[C@@H](O)[C@@H]2O)[C@H](O)[C@H](O)[C@H]1O,inactive,inactive,16.6,inactive,
Cc1cc(-c2nc3cc(F)ccc3s2)ccc1NC(=O)[C@@H](N)CCCCN,2.31 µM (active),2.59 µM (active),,17800 nM (active),25100 nM (active)
C[C@H](CCC(=O)O)[C@H]1CC[C@H]2[C@@H]3C(=O)C[C@@H]4CC(=O)CC[C@]4(C)[C@H]3CC(=O)[C@]12C,inactive,inactive,15.5,inactive,
CN[C@@H]1C[C@H]2O[C@@](C)([C@@H]1OC)n1c3ccccc3c3c4c(c5c6ccccc6n2c5c31)C(=O)N[C@H]4O,0.0119 µM (active),0.0237 µM (active),,150 nM (active),376 nM (active)
CC(=O)[C@]1(N)Cc2c(O)c3c(c(O)c2[C@@H](O[C@H]2C[C@H](O)[C@H](O)CO2)C1)C(=O)c1ccccc1C3=O,5.9 µM (active),4.68 µM (active),-6.73,inactive,
Oc1cc(O)cc(/C=C/c2ccc(O)c(O)c2)c1,5.9 µM (active) and 5.17 µM (active),5.9 µM (active) and 2.59 µM (active),-23.2,inactive,
COc1ccccc1OCC(O)CO (centres undefined),inactive,inactive,13.4,inactive,
CC(=O)O[C@@H]1CC2C3CCc4cc(OC(=O)c5ccccc5)ccc4C3CCC2(C)[C@H]1OC(C)=O (some centres undefined),inactive,inactive,3.65,inactive,
COc1cc(-c2ccc(=O)[nH]n2)ccc1OC(F)F,inactive,inactive,-6.02,inactive,
CC(C)(NS(=O)(=O)c1ccc2c(Cl)cnc(N=C(N)N)c2c1)C(=O)O,inactive,inactive,5.36,inactive,
CC(C)(C)C1CCC(CC2=C(O)c3ccccc3C(=O)C2=O)CC1 (centres undefined),inactive,inactive,12.3,inactive,
COc1ccc(/C=C\c2cc(OC)c(OC)c(OC)c2)cc1O,0.0053 µM (active),0.0047 µM (active),,8.9 nM (active),10 nM (active)
N=C(N)c1ccc2nc(-c3cc(CC(=O)N[C@@H](CC(=O)O)C(=O)O)cc(-c4cc(S(N)(=O)=O)ccc4O)c3O)[nH]c2c1,inactive,inactive,10.3,inactive,
CC(C)(C)NCC(O)COc1cccc2c1CCC(=O)N2 (centres undefined),inactive,inactive,3.97,inactive,
C=CC(=O)Nc1cccc(Nc2nc(Nc3ccc(NC4CN(CCF)C4)cc3OC)ncc2C(F)(F)F)c1,1.3 µM (active) and 662 nM (active),1.3 µM (active) and 1.48 µM (active),,8910 nM (active),2510 nM (active)
